Results reported in PubChem BioAssay AID2284369 (EPA ToxCast).
Results filed as inconclusive are left out. The source made the active and inactive calls. Rule for the calls: active = hit-call score of the fitted dose curve at least 0.9, where 1 is the maximum; inconclusive = response in the unintended direction; inactive = score below 0.9.

What follows are compounds tested on frog Estrogen Receptor (ER1), gene 398734 (assay: ATG_frER1_EcoTox2: Attagene TRANS-FACTORIAL EcoTox-2 HepG2 Assay for frog Estrogen Receptor (ER1)).
Protocol: ATG_EcoTox2 is a cell-based, multiplexed assay created by modifying the existing Attagene TRANS-FACTORIAL system to include a panel of nuclear receptors from some or all the following species: human (Homo sapiens), african clawed frog (Xenopus laevis), rainbow trout (Oncorhynchus mykiss), japanese medaka (Oryzias latipes), and zebrafish (Danio rerio). The ECOTOX2-FACTORIAL format uses HepG2, a human liver cell line, with measurements taken at 24 hours after chemical dosing in a 24-well plate. ATG_frER1_EcoTox2 is one of 29 assay components calculated in the ATG_EcoTox2 assay. It is designed to make measurements of mRNA induction, a form of inducible reporter, as detected with fluorescence intensity signals by Reverse transcription polymerase chain reaction (RT-PCR) and Capillary electrophoresis technology.The assay endpoint ATG_frER1_EcoTox2 was analyzed in the positive analysis fitting direction relative to DMSO as the negative control and baseline of activity. Using a type of inducible reporter, measures of mRNA for gain-of-signal activity can be used to understand the reporter gene at the transcription factor-level as they relate to the gene ER. Furthermore, this assay endpoint can be referred to as a primary readout, because this assay has produced multiple assay endpoints where this one serves a reporter gene function. To generalize the intended target to other relatable targets, this assay endpoint is annotated to the nuclear receptor intended target family, where the subfamily is steroidal.
Human liver HepG2 cells are transiently transfected with multiple reporter transcription units (MRTUs) in 6-well plates using FuGene 6 reagent (Roche; 3 ml FuGene/1 mg DNA). The MRTU constructs are regulated by a cis-regulating element (promoter). Each RTU expresses a GAL4-UAS that regulates the transcription of a nearby target reporter gene sequence. A major difference between the CIS and TRANS system is that in CIS activities of endogenous TFs are measured, whereas the TRANS assay evaluates changes in activities of exogenous, chimeric NR-Gal4 proteins. […] At the end of 24 hour incubation, total RNA was isolated using TriZol reagent (Invitrogen). The isolated RNA is then reverse-transcribed using oligo(dT) primer and Mo-MLV reverse transcriptase (Invitrogen) with DNAse I (Ambion) treatment for 30 min. The one-tenth of the produced cDNA was amplified by PCR using Taq DNA polymerase (Invitrogen) and two reporter sequence-specific primers. The PCR products were fluorescently labeled by primer extension with 6-arboxyfluorescein (6-FAM) 5'-labeled reporter sequence-specific primer (2 min at 95 C, 20 s at 68 C and 10 min at 72 C) and these products were digested with 5U of HpaI (New England Biolabs) for 2h at 37 C. The fragments were purified using Qiaquick PCR columns (Qiagen), analyzed on an ABI 3130xL genetic analyzer (Applied Biosystems) with peak positions identified by using a set of X-rhodamine (ROX)-labeled MapMarker1000 molecular weight standards (BioVentures). The raw capillary electrophoresis data was processed using Attagraph software (Attagene).

Structure (SMILES)	outcome	AC50
CC(c1cc2ccccc2s1)N(O)C(N)=O (stereo not given)	inactive	–
Cc1c(C)c2c(c(C)c1O)CCC(C)(COc1ccc(CC3SC(=O)NC3=O)cc1)O2 (stereo not given)	inactive	–
C[C@@H]1C[C@H]2[C@@H]3CCC4=CC(=O)C=C[C@]4(C)[C@@]3(F)[C@@H](O)C[C@]2(C)[C@@]1(O)C(=O)COP(=O)(O)O	inactive	–
C[C@]12C=CC(=O)C=C1CC[C@@H]1[C@@H]2C(=O)C[C@@]2(C)[C@H]1CC[C@]2(O)C(=O)CO	–	50 µM (active)
C=C(c1ccc(C(=O)O)cc1)c1cc2c(cc1C)C(C)(C)CCC2(C)C	inactive	–
CN(CCOc1ccc(CC2SC(=O)NC2=O)cc1)c1ccccn1 (stereo not given)	inactive	–
Cc1ccc(C)c(OCCCC(C)(C)C(=O)O)c1	inactive	–
CC(C)(Oc1ccc(CCNC(=O)c2ccc(Cl)cc2)cc1)C(=O)O	inactive	–
Cc1cccc(Nc2cc(Cl)nc(SCC(=O)O)n2)c1C	inactive	–
CC(C)OC(=O)C(C)(C)Oc1ccc(C(=O)c2ccc(Cl)cc2)cc1	inactive	–
